From PubChem
Shown are actives, neighbours in structure and some others; about 19% of the full set was active somewhere.
Shiga toxin inh – A qHTS for Small Molecule Inhibitors of Shiga Toxin; 290,000 tested, 9.2% active; AID 2315, 2010; Vero cells, Shiga toxin protein synthesis inhibition reporter; inhibition, % at 38.7 µM; in the data active means inhibition mostly above about 28%, no sharp cut-off; inactive means mostly below about 43%; further: 0% is about no effect
Cycloheximide cs – Cycloheximide Counterscreen for Small Molecule Inhibitors of Shiga Toxin; 300,000 tested, 12% active; AID 2314, 2010; cell reporter, cycloheximide protein synthesis inhibition counterscreen; max response, %; in the data active means max response mostly above about 13%, no sharp cut-off; inactive means mostly below about 14%; further: read at 38.3 µM for the half of the compounds with a filed dose; 0% is about no effect
Pf growth 96h – Primary qHTS for delayed death inhibitors of the malarial parasite plastid, 96 hour incubation. P. falciparum luciferase reporter growth, 96 h. Potency, µM (doses to about 28.7 µM), without a hit: at the highest dose activity change, negative = inhibition, usual class: inhibitors. 320,000 tested, 6.9% active. AID 504834, 2011; further: potency means the concentration at half of the fitted maximal effect; on the % scale 0 is the no-effect control and ±100 the full control effect
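Delayed-death screen, second-generation endpoint: infected erythrocytes, 2% hematocrit, 0.05% parasitemia final; 96 hours at 37 C, 5% CO2; luciferase detection reagent; luminescence decrease equals reduced growth.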
LASV entry inh – qHTS for Inhibitors of binding or entry into cells for Lassa Virus. 300,000 tested, 1.2% active. Lassa virus pseudotype entry inhibition, cell reporter. Potency, µM (top dose mostly 37.9 µM), for the others: at the highest dose activity change, negative = inhibition, hits mostly inhibitors; calls by dose curve; tested in HEK293 cells; further: potency means the concentration at half of the fitted maximal effect; on the % scale 0 is the no-effect control and ±100 the full control effect; nearly all actives have a fitted effect of over 50% in size
Pf growth 48h – Primary qHTS for delayed death inhibitors of the malarial parasite plastid, 48 hour incubation | AID 504832, 2011 | P. falciparum luciferase growth in erythrocytes, 48 h | 310,000 tested, 5.9% active | Potency, µM (top dose mostly 28.7 µM), for inactives: at the top dose activity change, negative = inhibition, most hits filed as inhibitors; further: potency means the concentration at half of the fitted maximal effect; on the % scale 0 is the no-effect control and ±100 the full control effect
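Parasite viability was followed by luminescence of a genomically integrated firefly luciferase. Cultures held 0.1% parasitemia at 2% hematocrit (final), incubated under 5% CO2 at 37 C.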
MARV entry inh – qHTS for inhibitors of binding or entry into cells for Marburg Virus | Potency, µM (series often up to 37.8 µM), for the others: top-dose activity change, negative = inhibition, most hits filed as inhibitors | 300,000 tested, 1.8% active | AID 540276, 2011 | Marburg virus pseudotyped entry inhibition, cell reporter; calls by dose curve; tested in HEK293 cells; further: potency means the concentration at half of the fitted maximal effect; on the % scale 0 is the no-effect control and ±100 the full control effect
Numbers without * were called inactive; ? = inconclusive; . = not tested or not shown; [ ] = dose if it differs, or a comment. Unless noted, the call rests on the fitted dose curve; in most records, active means well fitted inhibition curve with a large enough effect; inconclusive means small, poorly fitted or top-dose-only effect, or another doubt; inactive means no such curve, though single readings can be large or run the other way.

SMILES | Shiga toxin inh | Cycloheximide cs | Pf growth 96h | LASV entry inh | Pf growth 48h | MARV entry inh
Clc1ccccc1CSc1nnc(C2CCNCC2)o1 | . | . | . | 0%[46.1 µM] | . | -25%[46.1 µM]
CCOCCCn1c(=N)c(C(=O)NCc2ccco2)cc2c(=O)n3ccccc3nc21 | . | . | . | -4%[46.1 µM] | . | ?
COc1ccc(-c2cc(-c3ccccc3)[n+](C)c(-c3ccccc3)c2)cc1 | -4 | 0 | ? | ? | ? | 6.3µM*
Fc1ccccc1CN1CCCCCCC1 | -4 | -3 | 8% | ? | . | 2%
CN(C)C(=O)CSc1ncnc2scc(-c3ccccc3)c12 | -7 | 18 | 56% | -3% | 18% | 3%[46.1 µM]
Cc1ccc2nc(NC(=O)C3CCN(S(=O)(=O)c4cccc5nsnc45)CC3)sc2c1 | -12 | -5 | -3% | ? | ? | ?
CCOc1cc(C2c3c(n[nH]c3C)C(=O)N2c2ccc(Br)cc2)ccc1O (stereo not given) | 38* | 31* | 13µM* | 1% | 8% | 1%
CCOC(=O)c1ccc(N=Cc2c(O)n(-c3ccc(OC)cc3)c(=S)[nH]c2=O)cc1 | 19 | -2 | 33% | . | 0% | .
CCC(=O)N1CCN(c2ccc(NC(=O)COc3ccc(C)cc3C)cc2)CC1 | 24 | 1 | -19% | 15% | ? | ?
COc1ccc(OC)c(NC(=O)CSc2nn3c(=O)c(C)nnc3s2)c1 | -2 | -3 | 89% | . | 42% | .
Cc1ccc2nc3c(nc2c1C)CCCC3 | 18 | 7 | 0% | 4% | 32% | 4%
Cc1nc2ccc(-c3nc4ccc(N)cc4[nH]3)cc2[nH]1 | -6 | -1 | 6% | ? | ? | ?
Cc1nc2ncnn2c(N2CCC(C(=O)NCC3CCCO3)CC2)c1Cc1ccccc1 (stereo not given) | . | . | . | 5% | . | -3%
O=C(O)COc1ccccc1/C=N/NC(=O)CSc1nc2ccccc2n1Cc1ccc(Cl)cc1 | 12 | 6 | ? | . | 15µM* | .
COc1ccc(C(C)(C)C)cc1NC(=O)c1ccoc1C | 15 | 0 | 12µM* | -16% | 12µM* | -10%
CCOC(=O)c1ccc(N2C(=O)C(O)=C(C(C)=O)C2c2ccc([N+](=O)[O-])cc2)cc1 (stereo not given) | -6 | -2 | -14% | . | 14% | .
CN(C)/C=C1\N=C(c2ccc3c(c2)OCO3)OC1=O | 64* | 27* | ? | -1% | 117% | ?
Cc1cc(C)nc(NS(=O)(=O)c2ccc(NC(=O)c3ccccc3C)cc2)n1 | . | -2 | ? | . | ? | .
CCN(C(=O)CN1CCN(S(=O)(=O)c2ccccc2C(F)(F)F)CC1)c1c(N)n(Cc2ccccc2)c(=O)[nH]c1=O | 6 | -5 | ? | 9% | -13% | ?
COc1ccc(NC2CCCN(C(=O)CCCn3cncn3)C2)cc1OC (stereo not given) | 1 | -4 | 2.6µM* | 4%[46.1 µM] | -4% | ?
COc1ccc(Nc2nccc(OC)c2C#N)cc1 | -7 | -7 | 32% | 26% | 10% | -1%
COc1cc(CN(C(=O)c2cc3ccccc3oc2=O)C2CCS(=O)(=O)C2)cc(OC)c1OC (stereo not given) | 30 | 28* | ? | 4%[46.1 µM] | 11% | 1%[46.1 µM]
Cc1ccc(C)c(-c2[nH]ncc2CN2CCCC(CO)(Cc3ccccc3C)C2)c1 (stereo not given) | -5 | -1 | ? | . | ? | 25µM*
COc1ccc(-c2noc(CNC(=O)c3ccc4c(c3)OCO4)n2)cc1 | -11 | -3 | -22% | -3%[46.1 µM] | 12% | -3%[46.1 µM]
O=C1Nc2ccc(Cl)cc2C12OCCCO2 | -8 | -2 | ? | 16%[46.1 µM] | 3% | 9%[46.1 µM]
SMILES | Shiga toxin inh | Cycloheximide cs | Pf growth 96h | LASV entry inh | Pf growth 48h | MARV entry inh
COc1ccc(-c2csc(N3CCN(S(=O)(=O)c4ccc5c(c4)NC(=O)CO5)CC3)n2)cc1 | -3 | -4 | 12µM* | . | 8.3µM* | .
CCCc1ccc(-c2ccc(-c3noc(-c4ccncc4)n3)cc2)nc1 | -1 | -1 | 10µM* | 8% | 0% | -5%
COc1cccc(CNC(=O)CCC2CCCN(c3cc(C)nc(N4CCCC4)n3)C2)c1 (stereo not given) | -3 | 1 | 12µM* | 3% | ? | ?
CCOc1ccccc1N1CC(C(=O)N2CCc3ccccc32)CC1=O (stereo not given) | -11 | -5 | 24% | 1% | 23% | -17%
Cc1ccc(-c2cc3nccc(-c4cc([N+](=O)[O-])ccc4O)n3n2)cc1 | . | . | . | ? | . | -5%[46.1 µM]
COc1ccc2[nH]cc(C(O)CN3CCC(C(N)=O)CC3)c2c1 (stereo not given) | -3 | -2 | 20% | 2% | 3% | 11%
COc1ccc(C)cc1-n1c(SCC(=O)NCC2CCCO2)nc2c([nH]c3ccccc32)c1=O (stereo not given) | -7 | 0 | ? | -4% | 9.3µM* | ?
CCCCN(C(=O)c1cc(-c2ccc(F)cc2)nc2ccccc12)c1c(N)n(CCCC)c(=O)[nH]c1=O | . | . | 7.4µM* | ? | ? | ?
C=CCn1c(SCC(=O)NC2CCCCC2)nnc1-c1ccccn1 | -7 | -3 | ? | -3% | -12% | 11%
CCn1c(/C=C/Nc2ccccc2)[n+](CC)c2cc(Cl)c(Cl)cc21 | -7 | -1 | ? | ? | 7.4µM* | 13µM*
COc1ccc(OC)c(NC(=O)c2ccc3c(SCC(=O)O)c4c(nc3c2)CCCC4)c1 | . | . | . | 3%[46.1 µM] | . | 6%[46.1 µM]
O=C(C(c1ccccc1)C(O)(c1ccccc1)c1ccccc1)N1CCOCC1 (stereo not given) | . | . | . | 1%[46.1 µM] | . | 0%[46.1 µM]
CC1Sc2ccc(C(=O)Nc3ncccc3O)cc2NC1=O (stereo not given) | . | . | 145% | ? | 147% | 10µM*
Cc1c(C)n2c(SCC(=O)N3CCN(c4ccccc4)CC3)nnc2[nH]c1=O | . | . | ? | 4% | 3.3µM* | -3%
Cc1ccc(C2(C)NC(=O)N(CC(=O)Nc3ccc(-c4nc5ccc(C)cc5s4)cc3)C2=O)cc1 (stereo not given) | 85* | 54* | 144% | . | 110% | -2%
CCc1ccc(CNC(=O)CCSCc2ccccc2F)cc1 | . | . | . | 19%[46.1 µM] | . | .
CCCCOc1ccc(C(=O)NC)cc1 | 20 | 21 | . | ? | -12% | 10%
Cc1ccc(Nc2nnc(SCC(=O)NCc3ccco3)s2)cc1 | 46 | 17 | ? | -14% | 5.9µM* | -2%
CCOc1ccc2nc(COC(=O)c3ccncc3)c(C(=O)c3ccccc3)[n+]([O-])c2c1 | 52* | 27* | 41% | . | 102% | .
Cc1nn(CCN)c(C)c1Cl | -6 | -2 | 44% | . | 30% | .
CC(C)n1cnc2c(Nc3cccc(Cl)c3)nc(NCCCO)nc21 | 11 | 6 | 15µM* | . | ? | .
Cc1cc(C(=O)Nc2ccccc2C)c2ccccc2n1 | . | -1 | 0% | 1%[46.1 µM] | 4% | -1%[46.1 µM]
c1ccc(Cn2c(NCc3ccco3)nc3ccccc32)cc1 | 14 | 11 | ? | -12% | ? | 20%
Cc1nc(-c2cccc(Cl)c2)n[nH]1 | 104* | 23* | 15% | . | 40% | .
O=C(NC1CCCC1)c1cccc(Oc2ccccc2)c1 | 78* | 23* | ? | 0%[46.1 µM] | 11% | 6%[46.1 µM]
